# In PubChem BioAssay (Tox21):
# Values without a mark were called inactive. Results filed as inconclusive are left out. A call without a number means that no potency is given here. The source made the active and inactive calls. Unless noted, calls come from the whole dose curve; as a rule, active = well fitted curve in the direction sought with a large enough effect in the repeat runs; inconclusive = weak or mixed curves; inactive = no such curve, though single readings can be large; an effect the other way counts as inactive or inconclusive.
# How the values were obtained:
# [1] = qHTS assay to identify small molecule agonists of the estrogen receptor alpha (ER-alpha) signaling pathway in the presence of an antagonist - cell viability counter screen (AID 1259386);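 note: cells exposed to compounds for 22 h at 37 °C before the viability read; nearly all actives have a fitted effect of over 30% in size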; note: potency is the fitted concentration of half-maximal effect
# Summary of the method: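 Steps: 5-day stripped-FBS culture; seed and incubate 24hr; add ICI-182,780 (10.0nM final); pin 15-point compound titration; incubate 22hr at 37C; add CellTiter-Fluor at 21hr; read fluorescence.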
# [2] = target: Progesterone receptor (Homo sapiens) (UniProt P06401); assay: qHTS assay to identify small molecule agonists of the progesterone receptor (PR) signaling pathway (AID 1346784; calls by dose curve; note: nearly all actives have a fitted effect of over 30% in size)
# Sequence of Progesterone receptor (Homo sapiens) (P06401 whole entry, looked up): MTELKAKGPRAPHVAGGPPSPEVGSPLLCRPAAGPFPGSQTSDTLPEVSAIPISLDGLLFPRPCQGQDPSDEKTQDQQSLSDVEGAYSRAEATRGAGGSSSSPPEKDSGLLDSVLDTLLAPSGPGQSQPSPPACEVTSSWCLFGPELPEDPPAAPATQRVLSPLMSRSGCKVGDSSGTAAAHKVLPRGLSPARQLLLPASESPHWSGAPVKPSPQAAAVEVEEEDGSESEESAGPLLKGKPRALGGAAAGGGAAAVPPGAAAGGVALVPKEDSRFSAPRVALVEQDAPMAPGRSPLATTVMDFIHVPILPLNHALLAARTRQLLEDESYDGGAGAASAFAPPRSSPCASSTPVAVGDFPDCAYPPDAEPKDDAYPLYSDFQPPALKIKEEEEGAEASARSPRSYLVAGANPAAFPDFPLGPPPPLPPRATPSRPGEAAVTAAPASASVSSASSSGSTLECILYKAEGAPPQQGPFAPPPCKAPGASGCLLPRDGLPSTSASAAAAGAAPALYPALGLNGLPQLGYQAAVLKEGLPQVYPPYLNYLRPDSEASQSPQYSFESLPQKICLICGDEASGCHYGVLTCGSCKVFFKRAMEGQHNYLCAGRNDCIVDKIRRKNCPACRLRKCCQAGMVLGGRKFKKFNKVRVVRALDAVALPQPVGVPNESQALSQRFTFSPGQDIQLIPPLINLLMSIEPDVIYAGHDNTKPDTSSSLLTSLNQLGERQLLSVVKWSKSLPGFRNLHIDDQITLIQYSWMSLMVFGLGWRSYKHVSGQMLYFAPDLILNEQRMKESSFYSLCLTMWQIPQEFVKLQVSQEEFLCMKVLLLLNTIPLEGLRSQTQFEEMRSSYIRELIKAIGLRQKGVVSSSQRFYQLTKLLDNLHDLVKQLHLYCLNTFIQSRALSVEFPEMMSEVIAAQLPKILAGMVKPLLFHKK
# Summary of the method: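 Using charcoal-stripped serum (2%) to limit endogenous steroids, PR-UAS-bla HEK 293T cells received compounds for 16 hr at 37C after 6 hr plating; beta-lactamase FRET fluorescence was recorded following 2 hr substrate loading at room temperature.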
# [3] = qHTS assay to identify small molecule antagonists of the TGF-beta/Smad signaling pathway - cell viability counter screen (AID 1346824); note: nearly all actives have a fitted effect of over 50% in size
# Summary of the method: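 SBE-bla HEK 293T cells were plated overnight at 37 C, then given compounds in DMSO plus TGF-beta1 (added as 0.25 ng/mL solution) for 5 hr. After the bla read, CellTiter-Glo was added to the same wells and luminescence read after 30 min at room temperature.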
# [4] = qHTS assay to identify small molecule agonists of the TGF-beta/Smad signaling pathway - cell viability counter screen (AID 1346829); note: top concentration of the series differs between compounds; nearly all actives have a fitted effect of over 45% in size
# Summary of the method: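 After overnight seating at 37 C and 5% CO2, reporter cells got compounds for 5 hr and FRET substrate for 2 hr; cell viability then came from CellTiter-Glo luminescence.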
# [5] = qHTS assay to identify small molecule agonists of the TGF-beta/Smad signaling pathway (AID 1346859; active = well fitted activation curve with a large enough effect in the signal ratio in the repeat runs, not every such curve was filed as active; the % refers to the signal ratio; note: series mostly up to about 77 µM)
# Summary of the method: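 Stable Smad binding element-beta-lactamase HEK 293T cells; 5 hr compound exposure at 37 C under 5% CO2; 2 hr room-temperature substrate step; fluorescence excited at 405 nm, collected at 460 nm and 530 nm.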
# [6] = Human pregnane X receptor (PXR) small molecule agonists, qHTS cell viability counter screen (AID 1346977); note: nearly all actives have a fitted effect of over 50% in size; note: potency is the fitted concentration of half-maximal effect
# Summary of the method: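 Readout is CellTiter-Fluor fluorescence from PXR-Luc HepG2 cells. Plated cells rested 5hr, then were treated with compounds for 24hr at 37C and 5% CO2, with reagent present during the last hour.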
# [7] = Caspase-3/7 induction in HepG2 cells by small molecules, qHTS assay (AID 1346978); note: nearly all actives have a fitted effect of over 15% in size; note: potency is the fitted concentration of half-maximal effect
# Summary of the method: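 Wild-type HepG2 cells (2,000/well) were settled 5 h at 37 C, 5% CO2, then exposed to compounds in DMSO for 17 h. Caspase-3/7 activity was read by luminescence 30 min after adding Caspase-Glo 3/7 reagent at room temperature.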
# [8] = Caspase-3/7 induction in CHO-K1 cells by small molecules, qHTS cell viability counter screen (AID 1346979); note: nearly all actives have a fitted effect of over 35% in size; note: potency is the fitted concentration of half-maximal effect
# Summary of the method: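 To flag cytotoxic compounds, treated CHO-K1 wild-type cells were given CellTiter-Fluor at 16hr and read fluorescently after 1hr at 37C; the caspase-3/7 luminescence was measured in these same wells.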
# [9] = Caspase-3/7 induction in CHO-K1 cells by small molecules, qHTS assay (AID 1346980); note: nearly all actives have a fitted effect of over 15% in size
# Summary of the method: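 Wild-type cells were seeded at 1,500 per well and settled 5 hr at 37 C, 5% CO2, then exposed to DMSO-dissolved compounds for 17 hr. Caspase-Glo 3/7 reagent was added, and luminescence was read after 30min at room temperature.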
# [10] = Caspase-3/7 induction in HepG2 cells by small molecules, qHTS cell viability counter screen (AID 1346981); note: series mostly up to about 92 µM; nearly all actives have a fitted effect of over 30% in size
# Summary of the method: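 The parent HepG2 line is plated at 2,000 cells per well and rested 5 hr before compound pinning from DMSO stocks. Following a 16-hr treatment at 37 C, a fluorogenic live-cell substrate (CellTiter-Fluor) reports viability after 1 hr.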
# [11] = target: Cytochrome P450 2D6 (Homo sapiens) (UniProt P10635); assay: Cytochrome P450 Family 2 Subfamily D Member 6 (CYP2D6) small molecule antagonists: luciferase reporter qHTS assay (AID 1671196); note: nearly all actives have a fitted effect of over 50% in size; note: potency is the fitted concentration of half-maximal effect
# Sequence of Cytochrome P450 2D6 (Homo sapiens) (P10635 whole entry, looked up): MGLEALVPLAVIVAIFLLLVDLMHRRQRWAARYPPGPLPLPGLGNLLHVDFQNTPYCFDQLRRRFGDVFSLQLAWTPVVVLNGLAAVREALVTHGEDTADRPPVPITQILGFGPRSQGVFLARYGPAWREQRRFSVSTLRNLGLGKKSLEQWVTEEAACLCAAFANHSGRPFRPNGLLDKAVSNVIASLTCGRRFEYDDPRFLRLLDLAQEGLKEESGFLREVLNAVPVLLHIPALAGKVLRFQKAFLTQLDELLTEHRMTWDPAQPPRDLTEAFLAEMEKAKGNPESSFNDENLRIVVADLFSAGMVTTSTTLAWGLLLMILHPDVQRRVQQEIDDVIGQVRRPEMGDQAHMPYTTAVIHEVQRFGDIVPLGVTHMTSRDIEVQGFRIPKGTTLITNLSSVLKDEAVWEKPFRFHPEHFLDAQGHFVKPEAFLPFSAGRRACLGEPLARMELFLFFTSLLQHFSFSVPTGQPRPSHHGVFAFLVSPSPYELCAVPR
# Summary of the method: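 Quantitative HTS of Tox21 chemicals against CYP2D6 using a luminescent proluciferin substrate. After NADPH addition, 1 h room-temperature reaction; luminescence recorded 20 min post detection reagent.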
# [12] = qHTS assay to identify small molecule antagonists of the progesterone receptor (PR) signaling pathway - cell viability counter screen (AID 1346798); note: nearly all actives have a fitted effect of over 50% in size; note: potency is the fitted concentration of half-maximal effect
# Summary of the method: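 ATP content as viability readout: CellTiter-Glo luminescence, 30 min room temperature, in PR-UAS-bla HEK293T cells after 16 hr compound/R5020 treatment at 37C and 5% CO2.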
# [13] = target: Thyrotropin-releasing hormone receptor (Homo sapiens) (UniProt P34981); assay: qHTS assay to identify small molecule antagonists of the thyrotropin-releasing hormone receptor (TRHR) signaling pathway (AID 1346877; active = well fitted inhibition curve with a large enough effect in the repeat runs, not every such curve was filed as active; note: series mostly up to about 51 µM)
# Sequence of Thyrotropin-releasing hormone receptor (Homo sapiens) (P34981 whole entry, looked up): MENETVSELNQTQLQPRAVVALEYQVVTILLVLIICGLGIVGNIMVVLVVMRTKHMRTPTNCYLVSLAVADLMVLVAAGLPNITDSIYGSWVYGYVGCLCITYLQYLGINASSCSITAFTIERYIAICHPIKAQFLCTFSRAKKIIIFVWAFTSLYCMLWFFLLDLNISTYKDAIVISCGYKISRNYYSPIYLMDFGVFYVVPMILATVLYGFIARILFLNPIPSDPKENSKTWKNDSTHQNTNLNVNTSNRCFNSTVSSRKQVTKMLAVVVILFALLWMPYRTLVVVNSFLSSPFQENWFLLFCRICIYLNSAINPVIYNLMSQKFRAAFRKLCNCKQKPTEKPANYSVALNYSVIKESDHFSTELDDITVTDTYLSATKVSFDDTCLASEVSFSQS
# Summary of the method: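 Human TRHR in HEK293 cells; inhibition of the intracellular calcium rise triggered by 1 nM TRH was followed by fluorescence over 3 min. Compounds were run at 15 concentrations, three replicates each.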
# [14] = target: Thyrotropin-releasing hormone receptor (Homo sapiens) (UniProt P34981); assay: qHTS assay to identify small molecule agonists of the thyrotropin-releasing hormone receptor (TRHR) signaling pathway (AID 1346891; calls by dose curve;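 note: HEK293 cells expressing TRHR with calcium dye readout; series mostly up to about 58 µM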)
# Summary of the method: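 In 1536-format, 1500 TRHR-Hek293 cells per well grew 18 h, took up calcium dye for 2 h at 37 °C, received compound, and were read kinetically; 15-point titrations, triplicates.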
# [15] = target: Nuclear receptor subfamily 1 group I member 2 (Homo sapiens) (UniProt O75469); assay: Human pregnane X receptor (PXR) small molecule agonists, qHTS assay (AID 1346982); note: nearly all actives have a fitted effect of over 35% in size; note: potency is the fitted concentration of half-maximal effect
# Sequence of Nuclear receptor subfamily 1 group I member 2 (Homo sapiens) (O75469 whole entry, looked up): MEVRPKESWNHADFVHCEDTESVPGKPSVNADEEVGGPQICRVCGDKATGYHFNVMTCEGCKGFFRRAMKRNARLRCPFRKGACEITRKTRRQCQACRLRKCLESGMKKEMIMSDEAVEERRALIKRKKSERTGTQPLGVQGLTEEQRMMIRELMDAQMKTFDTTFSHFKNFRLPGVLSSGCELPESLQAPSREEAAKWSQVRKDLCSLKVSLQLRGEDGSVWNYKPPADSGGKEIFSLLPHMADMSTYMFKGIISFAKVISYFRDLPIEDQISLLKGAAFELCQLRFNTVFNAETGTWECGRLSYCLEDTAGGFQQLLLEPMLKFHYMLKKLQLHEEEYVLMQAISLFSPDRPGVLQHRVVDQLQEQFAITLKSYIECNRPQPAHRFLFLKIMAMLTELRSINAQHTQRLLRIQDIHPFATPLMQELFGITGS
# Summary of the method: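 After plating in 5% charcoal-stripped FBS and a 5 hr rest, PXR-Luc HepG2 cells received compounds in DMSO. Following 24 hr at 37 C, ONE-Glo was added and light output read.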
# [16] = qHTS assay to identify small molecule agonists of the progesterone receptor (PR) signaling pathway - cell viability counter screen (AID 1346799; calls by dose curve; note: nearly all actives have a fitted effect of over 45% in size; note: potency is the fitted concentration of half-maximal effect)
# Summary of the method: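 Cytotoxicity in PR-bla HEK293T cells: 16 h compound, 37C; CellTiter-Glo added post-FRET read; luminescence after 30 min RT.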
# [17] = target: Nuclear receptor subfamily 1 group I member 2 (Homo sapiens) (UniProt O75469); assay: CYP3A4 induction through human pregnane X receptor (PXR) by small molecules, qHTS assay (AID 1346984); note: nearly all actives have a fitted effect of over 40% in size
# Summary of the method: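 Human PXR activation is tracked via CYP3A4 promoter-luciferase in DPX-2 (HepG2) cells. Compounds treat cells for 24hr at 37C, and luminescence is read after One-Glo.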
# [18] = target: Nuclear receptor subfamily 1 group I member 2 (Homo sapiens) (UniProt O75469); assay: Human pregnane X receptor (PXR) activation by small molecules, qHTS assay (AID 1346985); note: nearly all actives have a fitted effect of over 40% in size; note: potency is the fitted concentration of half-maximal effect
# Summary of the method: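 DPX-2 cells (HepG2 co-transfected with a PXR response element and a CYP3A4-promoter luciferase construct) were seeded at 2,000 per well, rested 5 hr at 37C, then exposed to DMSO-dissolved compounds for 24 hr. Activation was read as luciferase luminescence.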
# [19] = target: Nuclear receptor subfamily 1 group I member 2 (Rattus norvegicus) (UniProt Q9R1A7); assay: Rat pregnane X receptor (rPXR) activation by small molecules, qHTS assay (AID 1346983); settings: rPXR luciferase reporter cells, One-Glo luminescence, 24 h; max activation: active compounds read high; note: nearly all actives have a fitted effect of over 20% in size
# Sequence of Nuclear receptor subfamily 1 group I member 2 (Rattus norvegicus) (Q9R1A7 whole entry, looked up): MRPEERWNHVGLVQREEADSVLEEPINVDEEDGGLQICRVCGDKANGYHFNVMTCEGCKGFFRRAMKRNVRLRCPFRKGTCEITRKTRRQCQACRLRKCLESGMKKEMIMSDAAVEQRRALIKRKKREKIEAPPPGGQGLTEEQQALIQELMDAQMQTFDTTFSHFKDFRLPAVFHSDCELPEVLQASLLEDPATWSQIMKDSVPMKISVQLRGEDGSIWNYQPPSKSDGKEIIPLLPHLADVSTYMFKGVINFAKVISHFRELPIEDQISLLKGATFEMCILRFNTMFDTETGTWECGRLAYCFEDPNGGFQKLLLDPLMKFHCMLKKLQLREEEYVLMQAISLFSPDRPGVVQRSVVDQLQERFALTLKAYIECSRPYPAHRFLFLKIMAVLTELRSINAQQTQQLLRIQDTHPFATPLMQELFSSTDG
# Summary of the method: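 Cell-based rPXR luciferase reporter assay, 2,000 cells per well, rested 5hr at 37 C before compound addition in DMSO, then 24 hr at 37 C. One-Glo reagent was added and luminescence read after 30 min at room temperature.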
# [20] = target: Progesterone receptor (Homo sapiens) (UniProt P06401); assay: qHTS assay to identify small molecule antagonists of the progesterone receptor (PR) signaling pathway (AID 1346795; active = well fitted inhibition curve with a large enough effect in the signal ratio in the repeat runs, not every such curve was filed as active; the % refers to the signal ratio; note: potency is the fitted concentration of half-maximal effect)
# Summary of the method: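 Inhibition of R5020-induced (1 nM final) beta-lactamase reporter signal in PR-UAS-bla HEK293T cells was scored by FRET fluorescence after overnight (16 hr) compound treatment.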
Compound,Potency [1],Potency [2],outcome [3],outcome [4],outcome [5],Potency [6],Potency [7],Potency [8],outcome [9],Potency [10],Potency [11],Potency [12],outcome [13],Potency [14],Potency [15],Potency [16],Potency [17],Potency [18],max activation [19] [%],Potency [20]
COC(=O)CC(=O)C(C)(C)C,inactive,inactive,inactive,inactive,inactive,inactive,inactive,inactive,inactive,inactive,inactive,,,,,,,,,
CCOC(=O)c1ccccc1C,inactive,inactive,inactive,inactive,inactive,inactive,inactive,inactive,inactive,inactive,inactive,15.4 µM (active),inactive,inactive,,,,,,
CCOC(=O)N1CCC(n2c(=O)[nH]c3cc(Cl)ccc32)CC1,23.7 µM (active),inactive,inactive,inactive,inactive,,inactive,,inactive,,inactive,,inactive,inactive,inactive,,,,,
CNC(=S)NC,inactive,inactive,inactive,inactive,,inactive,inactive,,inactive,inactive,,,inactive,inactive,inactive,7.7 µM (active),,,,
CC(C)OCC1CO1 (stereo unspecified),inactive,inactive,inactive,inactive,inactive,inactive,inactive,inactive,inactive,inactive,inactive,,inactive,inactive,inactive,,,,,
CC(=N\O)/C(C)=N/O,inactive,inactive,inactive,inactive,inactive,inactive,inactive,inactive,inactive,inactive,,,inactive,inactive,inactive,,,,,
O=C(O)c1ccccc1NCCc1ccccc1,inactive,inactive,inactive,,inactive,inactive,inactive,inactive,inactive,inactive,,,inactive,inactive,23.7 µM (active),inactive,,,,
O=C(CCCN1CCN(c2ccc(F)cc2)CC1)NC1c2ccccc2CSc2ccccc21 (stereo unspecified),inactive,inactive,inactive,,inactive,21.1 µM (active),inactive,inactive,inactive,inactive,9.77 µM (active),,,inactive,,inactive,,,,
CCn1nc(C)c2c1C(=O)NCC(c1ccc(O)cc1)=N2,inactive,inactive,inactive,,inactive,inactive,inactive,inactive,inactive,inactive,inactive,inactive,,,,,,,,
C[N+]1(C)CCC(=C(c2ccccc2)c2ccccc2)CC1,inactive,inactive,inactive,inactive,,inactive,inactive,inactive,inactive,inactive,12.3 µM (active),inactive,,inactive,inactive,inactive,inactive,inactive,,
COC(=O)Nc1nc2ccc(C(=O)c3cccs3)cc2[nH]1,inactive,inactive,inactive,inactive,inactive,,0.266 µM (active),,inactive,inactive,38.9 µM (active),,,,26.6 µM (active),,,,,
CCCc1c(OCCCOc2ccc(OCC(=O)O)cc2)ccc(C(C)=O)c1O,inactive,inactive,inactive,inactive,,inactive,inactive,,inactive,inactive,inactive,,,,,inactive,,,,
Nc1nc(Cl)nc2c1ncn2[C@@H]1O[C@H](CO)[C@@H](O)[C@@H]1F,inactive,inactive,inactive,inactive,,inactive,inactive,,inactive,inactive,inactive,inactive,inactive,inactive,0.531 µM (active),inactive,,1 µM (active),-7.37,
CCOC(=O)C(C)Oc1ccc(Oc2nc3ccc(Cl)cc3o2)cc1 (stereo unspecified),inactive,inactive,inactive,inactive,,inactive,inactive,inactive,inactive,inactive,,inactive,,inactive,,inactive,,,,
CCC(=O)Oc1ccc(/C(CC)=C(\CC)c2ccc(OC(=O)CC)cc2)cc1,inactive,,inactive,inactive,,,inactive,61.1 µM (active),inactive,inactive,inactive,,inactive,inactive,,,,,,12.2 µM (active)
